Results reported in PubChem BioAssay (NCI).
This is part of a sample that, as a whole, favours compounds with a hit. Of some 83,000 tested, about 20% had one in any assay.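 The endpoint reported here, percent growth, reads 100 for growth as untreated, 0 for no net growth and -100 for all cells dead.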 Unmarked numbers belong to inactive results. Activity calls are given as the source filed them. The calls were made as follows: active = growth percent below 10; inactive = the rest.

The compounds below were run on MCF7 breast (assay: NCI-60 one-dose screen, 48 h (100 = growth as untreated, 0 = no growth, -100 = all killed)). Details: 10 µM unless noted.

Row | Structure (SMILES) | growth
1 | CCCCNc1ccc2c3c(cccc13)C(=O)N(c1cccc(-c3nn(-c4ccccc4)cc3-c3nc4ccccc4s3)c1)C2=O | 109%
2 | COc1ccc(-c2cc(-c3cc(OC)c(OC)c(OC)c3)[nH]c(=O)c2C#N)cc1 | 86.2%
3 | COc1cc(C2CC(c3ccc(Cl)cc3)=Nc3c(N)nc(N)nc3N2)ccc1Oc1nc(Nc2ccc(F)cc2)nc(N(C)C)n1 (stereo not drawn) | 2.22% (active)
4 | O=C(O)CC1S/C(=N/N=C/c2nc3ccccc3s2)NC1=O (stereo not drawn) | 60.9%
5 | Cc1ccc(S(=O)(=O)N(CCn2ccnc2[N+](=O)[O-])CCn2ccnc2[N+](=O)[O-])cc1 | 100%
6 | N#CCc1nnc(NC(=O)c2ccc(-n3c(=O)[nH]c4ccccc4c3=O)cc2)s1 | 90.6%
7 | O=C(N/N=C/c1ccc(Br)o1)c1[nH]c2ccc(Br)cc2c1-c1ccccc1 | 0.0933% (active)
8 | COc1ccc(N=Nc2c(N)nn3c(-c4ccc([N+](=O)[O-])cc4)ccnc23)cc1 | 95.3%
9 | Cn1cc(-c2cc(N)n3nc(-c4c[nH]c5ccc(Cl)cc45)cc3n2)c2cc(Br)cnc21 | -59.8% (active)
10 | CN1C(=O)C2(C(C#N)=C(c3ccc(Cl)cc3)Nc3c2c(-c2ccccc2)nn3-c2ccccc2)c2ccccc21 (stereo not drawn) | 73.8%
11 | Cc1nn(-c2ccccc2)c2nc(C)n(C(=O)N/N=C/c3ccccc3)c(=O)c12 | 92.9%
12 | CN1CCN(CCS(=O)(=O)Nc2cc(-c3ccc4ncnc(Nc5ccc(F)c(Cl)c5)c4c3)cnc2Cl)CC1 | 10.2%
13 | COc1cc(C2CC(c3ccc(C(F)(F)F)cc3)=Nc3c(N)nc(N)nc3N2)ccc1Oc1nc(Nc2ccc(F)cc2)nc(N(C)C)n1 (stereo not drawn) | 3.18% (active)
14 | COc1ccc2[nH]c(=O)c(CSc3ccccc3Nc3nccc(-c4ccc5c(c4)OCO5)n3)cc2c1 | 68.2%
15 | Cc1cc(=O)oc2cc(OCC(O)CNN3C(=O)c4cccc5c(N6CCN(C)CC6)ccc(c45)C3=O)ccc12 (stereo not drawn) | 88.6%
16 | CC[C@]12C=CCN3CC[C@]4(C(=C(C(=O)OC)C1)Nc1cc(OC)c([C@@H]5[C@H]6O[C@H]6[C@@]6(CC)CC(C(=O)OC)=C7Nc8cc(OC)ccc8[C@@]78CCN5[C@@H]68)cc14)[C@@H]32 | 17.2%
17 | C#CCCCNCCNc1ccnc2cc(Cl)ccc12 | 52%
18 | CCOC(=O)/C(F)=C/C1CC1C(c1ccccc1)c1ccccc1 (stereo not drawn) | 80.7%
19 | S=C(NCCc1ccccc1)Nc1ccc(OCc2nc3ccc(Cl)cc3[nH]2)cc1 | 7.94% (active)

Row | Structure (SMILES) | growth
20 | Cc1ccc(C(=O)C[n+]2cccc3c4ccccc4ccc32)cc1 | 11.8%
21 | CCCn1c(NC(=O)c2cccc(C(N)=O)c2)nc2cc(CN3CCCCC3)ccc21 | 71.5%
22 | CCC(=O)c1c2c(c3ccc4c5ccccc5ccc4n13)C(=O)c1ccccc1C2=O | 54%
23 | O=C1/C(=C/c2cnc(-c3ccccc3)s2)SC(=S)N1Cc1ccc2c(c1)OCO2 | 59.3%
24 | O=c1[nH]c2ccccc2cc1COc1ccc(Nc2nccc(-c3ccc(Cl)cc3)n2)cc1 | 91.3%
25 | O=C(/C=C1\C(=O)N(Cc2ccccc2)c2ccccc21)c1cc2ccccc2oc1=O | 29.8%
26 | COc1ccc(NC(=O)Cn2c(/C=C/c3cccc(Br)c3)nc3ccccc3c2=O)cc1 | 34.2%
27 | O=c1ccc(Cn2c(C(F)(F)F)cc3c(Cl)ncnc32)c[nH]1 | 82.4%
28 | CCCCC[C@@H]1C/C=C(\C)[C@@H](O)C(C)(C)C(=O)[C@@H](C)/C=C(\C)[C@@H]2C[C@H](O)C[C@](O)(CC(=O)O1)O2 | 7.53% (active)
29 | COc1cc(NC(=O)CSc2nnc(-c3ccc(-c4nc5ccc(Cl)cc5[nH]4)cc3)o2)cc(OC)c1OC | 6.03% (active)
30 | Cc1ccc(C2CC(c3ccc(S(=O)(=O)NCCNc4nc(N(C)C)nc(N5CCOCC5)n4)cc3)=Nc3c(N)nc(N)nc3N2)cc1 (stereo not drawn) | 27.6%
31 | CCCCNC(=S)Nc1ccc(OCc2nc3ccc(Cl)cc3[nH]2)cc1 | 6.29% (active)
32 | Nc1nn2c(-c3cc4cc(Br)ccc4oc3=O)ccnc2c1N=Nc1ccc(S(N)(=O)=O)cc1 | 71.4%
33 | OCCn1cc(-c2nc3ccc4[nH]ncc4c3c3c2CCCC3)cn1 | 39.3%
34 | CN(C)CCCc1ccc(Nc2cnn(C)c(=O)c2Cl)cc1 | 80.8%
35 | Nc1cc2ccccc2c(=O)n1NC(=O)c1ccccc1 | 53.8%
36 | Cn1cc(-c2cc(N)n3nc(-c4c[nH]c5ccccc45)cc3n2)c2cc(Cl)ccc21 | -70.3% (active)
37 | O=C(NC(=S)N1CCN(c2ncnc3c2cnn3-c2ccccc2)CC1)c1ccc(Br)cc1 | 49.8%
38 | O=C(N/N=C/c1ccc(B(O)O)s1)c1[nH]c2ccc(Br)cc2c1-c1ccccc1 | -67.1% (active)
